Structures are written as SMILES. Inconclusive results are not listed. The source holds several records for some structures; these can differ, active in one and inactive in another. Activity calls are given as the source filed them. Rule for the calls, unless noted: active = hit-call score of the fitted dose curve at least 0.9, where 1 is the maximum; inactive = score below 0.9.

A word on the AC50: it is the concentration giving half of the maximal activity seen.

Test [1] in a line: ATG_NFI_CIS: Attagene CIS-FACTORIAL HepG2 Assay for human Nuclear Factor I (NFI) (AID 2282989). The following applies: HepG2 cis-regulatory reporter, NFI response element transcription; actives raise or lower the signal. The procedure, abridged:
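Multiplexed cis-reporter system in human HepG2 cells reports native TF activity as reporter mRNA induction 24 h post-dose. Fragments labelled with 6-FAM, HpaI-digested and resolved by capillary electrophoresis; activity fitted both directions versus DMSO.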

The target in test [2] is Myc proto-oncogene protein (Homo sapiens) (UniProt P01106). Description: ATG_Myc_CIS: Attagene CIS-FACTORIAL HepG2 Assay for human Myelocytomatosis (Myc) Proto-Oncogene Transcription Factor (AID 2282990). The following applies: HepG2, Attagene cis-reporter transcription factor activity; actives raise or lower the signal. The procedure, abridged:
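Fluorescence intensity of reporter-specific cDNA fragments, separated by capillary electrophoresis, gives the signal. Transfected HepG2 cells carrying cis-promoter reporter constructs are incubated with compound for 24 h; DMSO serves as baseline.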

Test [3] can be described thus: ATG_NF_kB_CIS: Attagene CIS-FACTORIAL HepG2 Assay for human Nuclear Factor Kappa B (NF-kB) (AID 2282991). The following applies: HepG2 Attagene cis-factorial NF-kB reporter mRNA; actives raise or lower the signal. A digest of the protocol:
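Measures mRNA induction of an NF-kB-responsive cis-element reporter in HepG2 cells transfected with multiple reporter units, sampled 24 h post-dosing; quantified by fluorescence after RT-PCR and capillary electrophoresis, fitted for activation or inhibition against DMSO.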

A short description of test [4]: ATG_Oct_MLP_CIS: Attagene CIS-FACTORIAL HepG2 Assay for human Octamer-Binding Transcription Factor (Oct) (AID 2282993). As to conditions: HepG2 Attagene cis-factorial Oct reporter, mRNA; actives raise or lower the signal. The procedure, abridged:
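After 24 h compound exposure, transfected HepG2 cells were lysed for total RNA; reporter-specific cDNA was PCR-amplified, fluorescently labelled and sized by capillary electrophoresis. Bidirectional curve fitting used DMSO as baseline.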

Test [5] has as its target Cellular tumor antigen p53 (Homo sapiens) (UniProt P04637). Description: ATG_p53_CIS: Attagene CIS-FACTORIAL HepG2 Assay for human p53 Transcription Factor (AID 2282994). The following applies: HepG2 p53 cis-element reporter, Attagene mRNA; actives raise or lower the signal. A digest of the protocol: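 HepG2, transient MRTU transfection (cis promoter elements, endogenous TFs); 24 h dosing; RNA isolation, RT-PCR, 6-FAM primer extension, HpaI digest, CE fluorescence; bidirectional fit vs DMSO.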

Test [6] concerns the target human Peroxisome Proliferator-activated Receptor alpha (PPARa), PPARA (gene 5465) (UniProt Q07869). Description: ATG_PPARa_TRANS: Attagene TRANS-FACTORIAL HepG2 Assay for human Peroxisome Proliferator-activated Receptor alpha (PPARa) (AID 2283001; active = hit-call score of the fitted dose curve at least 0.9, where 1 is the maximum). The procedure, abridged:
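Measures transcriptional activity of an exogenous chimeric PPARa-Gal4 protein in transiently transfected HepG2 cells after 24 h dosing. Reporter mRNA quantified via RT-PCR and capillary electrophoresis; DMSO served as negative control.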

Test [7] has as its target Peroxisome proliferator-activated receptor gamma (Homo sapiens) (UniProt P37231). Description: ATG_PPARg_TRANS: Attagene TRANS-FACTORIAL HepG2 Assay for human Peroxisome Proliferator-activated Receptor-gamma (PPARg) (AID 2283007; active = hit-call score of the fitted dose curve at least 0.9, where 1 is the maximum). A digest of the protocol: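 Gain-of-signal endpoint relative to DMSO, derived from reporter mRNA levels quantified by RT-PCR and capillary electrophoresis. Cells were HepG2 transiently expressing a chimeric NR-Gal4 construct with GAL4-UAS reporters, exposed to chemicals for 24 h.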

Test [8] deals with human RAR-related Orphan Receptor beta (RORb), RORB (gene 6096) (UniProt Q92753). Description: ATG_RORb_TRANS: Attagene TRANS-FACTORIAL HepG2 Assay for human RAR-related Orphan Receptor beta (RORb) (AID 2283010; active = hit-call score of the fitted dose curve at least 0.9, where 1 is the maximum). A digest of the protocol:
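HepG2 cells were transiently transfected with multiplexed GAL4-UAS reporter units expressing chimeric nuclear receptor–GAL4 proteins, then dosed for 24 h. Reporter mRNA was quantified by RT-PCR with fluorescent labelling and capillary electrophoresis; gain of signal was fitted relative to DMSO.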

The target in test [9] is human RAR-related Orphan Receptor gamma (RORg), RORC (gene 6097) (UniProt P51449). Description: ATG_RORg_TRANS: Attagene TRANS-FACTORIAL HepG2 Assay for human RAR-related Orphan Receptor gamma (RORg) (AID 2283011; active = hit-call score of the fitted dose curve at least 0.9, where 1 is the maximum). A digest of the protocol: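 Reporter transcripts from a transfected RORg-GAL4 chimera in HepG2 cells were quantified 24 h after dosing by RT-PCR, 6-FAM labelling, HpaI digestion and capillary electrophoresis; increases over DMSO baseline were fitted.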

Test [10] in a line: ATG_NRF2_ARE_CIS: Attagene CIS-FACTORIAL HepG2 Assay for human Nuclear Factor Erythroid 2 Related Factor 2 (NFR2) response to Antioxidant Response Elements (ARE) (AID 2282992).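 For AC50: reporter mRNA level measured by RT-PCR and capillary electrophoresis fluorescence.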 As to conditions: HepG2 Attagene ARE/NRF2 reporter, transcription factor activity; actives raise or lower the signal. The procedure, abridged: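 Transient MRTU transfection of HepG2; 24 h compound exposure; TriZol RNA, RT with oligo(dT), PCR, 6-FAM primer extension, HpaI cut, CE. Bidirectional fit vs DMSO.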

The target of test [11] is human Peroxisome Proliferator-activated Receptor delta (PPARd), PPARD (gene 5467) (UniProt Q03181). Description: ATG_PPARd_TRANS: Attagene TRANS-FACTORIAL HepG2 Assay for human Peroxisome Proliferator-activated Receptor delta (PPARd) (AID 2283002; active = hit-call score of the fitted dose curve at least 0.9, where 1 is the maximum). A digest of the protocol: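 Fluorescence from capillary electrophoresis of labelled RT-PCR reporter fragments gives the signal; DMSO sets baseline. Cells: HepG2 transiently carrying GAL4-UAS reporter units plus chimeric nuclear receptor-Gal4 proteins, exposed to chemicals for 24 h.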

Test [12] has as its target Nuclear receptor subfamily 1 group I member 2 (Homo sapiens) (UniProt O75469). Description: ATG_PXR_TRANS: Attagene TRANS-FACTORIAL HepG2 Assay for human Pregnane X Receptor (PXR) (AID 2283008; active = hit-call score of the fitted dose curve at least 0.9, where 1 is the maximum). The procedure, abridged: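 Read-out is fluorescence of labelled reporter cDNA fragments separated by capillary electrophoresis after RT-PCR and HpaI digestion. Source: HepG2 cells carrying PXR-GAL4/UAS reporter constructs, treated 24 h; activity fitted upward relative to DMSO.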

Test [13] in a line: BSK_3C_uPAR: BioMAP Diversity Plus: 3C Assay for Urokinase-type plasminogen activator receptor (uPAR) Biomarker Activity (AID 2282998). The following applies: BioMAP 3C HUVEC, uPAR biomarker ELISA; actives raise or lower the signal. A digest of the protocol:
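Values derive from bidirectional curve fitting relative to DMSO, which served as baseline of activity. uPAR was measured by ELISA in human umbilical vein endothelial primary cultures 24 h after compound addition.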

A short description of test [14]: BSK_3C_VCAM1: BioMAP Diversity Plus: 3C Assay for Vascular cell adhesion molecule 1 (VCAM1) Biomarker Activity (AID 2282999). The following applies: BioMAP 3C HUVEC, VCAM1 ELISA, cytokine-stimulated; actives raise or lower the signal. A digest of the protocol:
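Human umbilical vein endothelial cells (3C system), biomarker read by ELISA 24 h after dosing; bidirectional fit against DMSO baseline. Cytotoxicity tracked by SRB total-protein staining in parallel cultures at biomarker time.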
Background: ELISA stands for enzyme-linked immunosorbent assay.

Test [15] can be described thus: BSK_4H_Eotaxin3: BioMAP Diversity Plus: 4H Assay for Eotaxin 3 Biomarker Activity (AID 2283000).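 Note: CCL26 protein level quantified by ELISA in parallel with SRB cytotoxicity check.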 As to conditions: primary human endothelial cells (HUVEC); actives raise or lower the signal. A digest of the protocol:
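Human umbilical vein endothelial cells (BSK_4H system) dosed with test chemical; Eotaxin-3 (CCL26) measured by ELISA 24 h after dosing. Bidirectional curve fitting relative to DMSO negative control as baseline.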

Read-out in test [16]: Intercellular Adhesion Molecule 1 (ICAM1), ICAM1 (gene 3383)
Description: BSK_3C_ICAM1: BioMAP Diversity Plus: 3C Assay for Intercellular Adhesion Molecule 1 (ICAM1) Biomarker Activity (AID 2283003). As to conditions: primary human endothelial cells (HUVEC); actives raise or lower the signal. The procedure, abridged:
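Primary human umbilical vein endothelial cells in the BioMAP 3C system were exposed to chemicals for 24 h, then ICAM-1 was quantified by ELISA. Activity was fitted bidirectionally against the DMSO negative control baseline.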

The nature of test [17]: BSK_3C_Proliferation: Cell Proliferation Assessment in the BioMAP Diversity Plus: 3C Assay (AID 2283006).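 For AC50: potency may reflect either rise or fall in cell number versus DMSO.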 The following applies: primary human endothelial cells (HUVEC). A digest of the protocol: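 Human umbilical vein endothelial cells were grown sub-confluent and exposed to chemical for 48 h, then fixed with 10% TCA and stained with 0.1% sulforhodamine B; absorbance at 560 nm gave relative cell number, fitted bidirectionally against DMSO baseline.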

Sequence of Nuclear receptor subfamily 1 group I member 2 (Homo sapiens) (O75469 whole entry, looked up, the tested form may be a part): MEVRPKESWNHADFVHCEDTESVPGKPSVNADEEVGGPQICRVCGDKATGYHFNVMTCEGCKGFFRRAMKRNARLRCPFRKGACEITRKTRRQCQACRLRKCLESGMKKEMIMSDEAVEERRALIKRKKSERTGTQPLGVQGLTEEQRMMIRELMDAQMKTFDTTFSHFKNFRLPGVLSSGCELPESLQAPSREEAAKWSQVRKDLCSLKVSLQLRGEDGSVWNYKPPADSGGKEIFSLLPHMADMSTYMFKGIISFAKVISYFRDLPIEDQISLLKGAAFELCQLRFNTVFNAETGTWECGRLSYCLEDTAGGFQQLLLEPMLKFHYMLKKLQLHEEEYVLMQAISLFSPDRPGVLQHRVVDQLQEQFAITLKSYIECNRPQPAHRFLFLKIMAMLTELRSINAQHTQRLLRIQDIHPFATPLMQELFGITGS
Sequence of Peroxisome proliferator-activated receptor gamma (Homo sapiens) (P37231 whole entry, looked up, the tested form may be a part): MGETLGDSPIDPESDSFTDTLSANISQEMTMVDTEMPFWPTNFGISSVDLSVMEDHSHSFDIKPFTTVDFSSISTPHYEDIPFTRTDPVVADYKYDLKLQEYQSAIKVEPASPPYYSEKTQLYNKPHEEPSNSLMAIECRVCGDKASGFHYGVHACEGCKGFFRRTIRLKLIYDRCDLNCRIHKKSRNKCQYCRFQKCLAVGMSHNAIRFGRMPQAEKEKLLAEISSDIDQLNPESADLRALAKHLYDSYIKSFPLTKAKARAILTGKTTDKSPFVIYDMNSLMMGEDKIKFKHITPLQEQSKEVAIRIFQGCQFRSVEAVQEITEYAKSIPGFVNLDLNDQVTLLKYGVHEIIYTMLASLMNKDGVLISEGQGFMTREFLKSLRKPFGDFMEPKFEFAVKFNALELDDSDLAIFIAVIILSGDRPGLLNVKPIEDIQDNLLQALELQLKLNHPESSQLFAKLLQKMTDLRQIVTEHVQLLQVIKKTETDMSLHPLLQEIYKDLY
Sequence of human Peroxisome Proliferator-activated Receptor delta (PPARd), PPARD (gene 5467) (Q03181 whole entry, looked up, the tested form may be a part): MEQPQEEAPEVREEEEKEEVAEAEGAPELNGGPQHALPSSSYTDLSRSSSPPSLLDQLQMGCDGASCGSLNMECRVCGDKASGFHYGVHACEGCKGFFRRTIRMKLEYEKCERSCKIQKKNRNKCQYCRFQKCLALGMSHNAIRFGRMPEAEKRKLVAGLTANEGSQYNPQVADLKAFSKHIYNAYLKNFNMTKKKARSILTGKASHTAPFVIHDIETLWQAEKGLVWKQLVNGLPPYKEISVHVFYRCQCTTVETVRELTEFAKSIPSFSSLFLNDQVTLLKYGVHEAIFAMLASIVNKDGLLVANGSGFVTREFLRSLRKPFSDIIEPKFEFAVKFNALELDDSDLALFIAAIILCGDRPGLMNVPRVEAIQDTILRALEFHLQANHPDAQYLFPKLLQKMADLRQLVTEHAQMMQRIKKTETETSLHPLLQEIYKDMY
Sequence of human RAR-related Orphan Receptor gamma (RORg), RORC (gene 6097) (P51449 whole entry, looked up, the tested form may be a part): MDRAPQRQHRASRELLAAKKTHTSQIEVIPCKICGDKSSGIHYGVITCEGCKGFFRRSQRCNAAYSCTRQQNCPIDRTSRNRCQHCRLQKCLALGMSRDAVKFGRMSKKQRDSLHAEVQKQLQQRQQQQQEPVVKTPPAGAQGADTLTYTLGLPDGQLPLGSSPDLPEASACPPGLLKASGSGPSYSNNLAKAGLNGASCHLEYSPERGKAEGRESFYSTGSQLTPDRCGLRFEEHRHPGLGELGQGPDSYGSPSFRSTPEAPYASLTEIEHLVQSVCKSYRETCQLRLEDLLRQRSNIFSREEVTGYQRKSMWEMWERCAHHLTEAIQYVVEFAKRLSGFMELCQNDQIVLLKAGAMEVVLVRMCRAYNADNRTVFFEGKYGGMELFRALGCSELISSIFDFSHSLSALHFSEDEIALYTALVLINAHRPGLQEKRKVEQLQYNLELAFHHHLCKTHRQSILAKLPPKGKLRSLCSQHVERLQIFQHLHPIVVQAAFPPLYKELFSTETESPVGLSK
Sequence of human Peroxisome Proliferator-activated Receptor alpha (PPARa), PPARA (gene 5465) (Q07869 whole entry, looked up, the tested form may be a part): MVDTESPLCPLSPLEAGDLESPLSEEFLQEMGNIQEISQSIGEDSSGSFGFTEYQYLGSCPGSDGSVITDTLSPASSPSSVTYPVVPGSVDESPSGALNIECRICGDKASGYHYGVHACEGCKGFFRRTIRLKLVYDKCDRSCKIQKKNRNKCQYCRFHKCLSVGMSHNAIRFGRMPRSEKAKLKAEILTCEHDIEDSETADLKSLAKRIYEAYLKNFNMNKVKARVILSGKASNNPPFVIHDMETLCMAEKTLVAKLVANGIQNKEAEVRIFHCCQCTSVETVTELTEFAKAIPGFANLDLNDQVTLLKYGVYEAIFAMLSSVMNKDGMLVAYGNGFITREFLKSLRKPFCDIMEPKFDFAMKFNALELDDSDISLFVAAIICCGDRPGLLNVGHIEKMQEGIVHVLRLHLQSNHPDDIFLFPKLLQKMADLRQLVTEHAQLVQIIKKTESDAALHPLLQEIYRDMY
Sequence of Myc proto-oncogene protein (Homo sapiens) (P01106 whole entry, looked up, the tested form may be a part): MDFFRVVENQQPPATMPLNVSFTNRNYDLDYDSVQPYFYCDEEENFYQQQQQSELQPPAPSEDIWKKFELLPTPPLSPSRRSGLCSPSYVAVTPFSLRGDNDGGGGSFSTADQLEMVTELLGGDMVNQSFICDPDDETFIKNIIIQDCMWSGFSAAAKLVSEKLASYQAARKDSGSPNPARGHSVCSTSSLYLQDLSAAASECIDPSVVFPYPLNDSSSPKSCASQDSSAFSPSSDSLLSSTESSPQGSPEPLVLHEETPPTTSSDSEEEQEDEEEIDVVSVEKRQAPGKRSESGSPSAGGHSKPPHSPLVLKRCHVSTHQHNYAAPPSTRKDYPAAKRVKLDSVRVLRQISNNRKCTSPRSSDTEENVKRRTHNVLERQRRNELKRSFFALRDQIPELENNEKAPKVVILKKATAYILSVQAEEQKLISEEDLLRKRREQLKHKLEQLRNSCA
Sequence of Cellular tumor antigen p53 (Homo sapiens) (P04637 whole entry, looked up): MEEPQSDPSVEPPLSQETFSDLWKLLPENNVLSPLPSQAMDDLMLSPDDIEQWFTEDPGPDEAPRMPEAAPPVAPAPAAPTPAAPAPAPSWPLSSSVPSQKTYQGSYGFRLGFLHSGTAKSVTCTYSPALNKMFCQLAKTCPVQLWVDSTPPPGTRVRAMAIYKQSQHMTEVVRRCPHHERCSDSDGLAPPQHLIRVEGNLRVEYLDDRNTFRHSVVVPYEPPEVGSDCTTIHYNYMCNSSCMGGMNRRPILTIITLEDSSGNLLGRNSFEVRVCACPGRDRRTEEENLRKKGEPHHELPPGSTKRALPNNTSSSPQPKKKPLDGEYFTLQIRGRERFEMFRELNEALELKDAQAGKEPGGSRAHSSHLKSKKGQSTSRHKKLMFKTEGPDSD
Sequence of human RAR-related Orphan Receptor beta (RORb), RORB (gene 6096) (Q92753 whole entry, looked up, the tested form may be a part): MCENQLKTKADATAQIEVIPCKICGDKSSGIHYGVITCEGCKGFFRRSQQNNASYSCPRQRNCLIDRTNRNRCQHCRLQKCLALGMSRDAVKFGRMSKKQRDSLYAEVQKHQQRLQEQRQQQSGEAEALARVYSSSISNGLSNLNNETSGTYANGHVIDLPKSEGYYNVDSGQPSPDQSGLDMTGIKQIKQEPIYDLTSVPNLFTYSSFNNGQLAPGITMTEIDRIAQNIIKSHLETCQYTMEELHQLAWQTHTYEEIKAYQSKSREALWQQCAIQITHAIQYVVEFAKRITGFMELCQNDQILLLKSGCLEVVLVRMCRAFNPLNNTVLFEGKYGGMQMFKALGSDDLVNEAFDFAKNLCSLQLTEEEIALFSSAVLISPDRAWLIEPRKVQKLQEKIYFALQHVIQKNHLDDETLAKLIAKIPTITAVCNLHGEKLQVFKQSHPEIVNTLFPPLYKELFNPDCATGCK

With `CCCC(C)C=O` (stereo unspecified), the result in test [1], in [2], in [3], in test [4], in test [5] and in test [6] was inactive. The result in [7], in test [8] and in [9] was inactive.

As to `COc1ccc(Nc2ccccc2)c(C)c1`, the compound was classed as inactive in test [1], in test [2], in test [5] and in test [11]. The AC50 in test [3] is 151 µM (active); in [10] it was 79.9 µM (active).

Take `CC(C)C(C)(C)C(C)(C)C(C)(C)S`: the compound was classed as inactive in test [1], in test [2], in [3], in [4], in [5] and in test [11]. The compound was classed as inactive in test [9]. Besides, the results for the AC50 in test [7] and in test [12] were 100 µM (active) and 4.47 µM (active), respectively.

For `CCCCCCCCCCN`, the call in [1], in test [2], in test [3], in test [10], in test [5] and in test [11] was inactive.

On to `O=S(=O)(O)c1ccc(O)c2ncccc12`, for which the compound was classed as inactive in test [1], in test [2], in test [3], in test [5], in test [6] and in [11]. Further, the outcome in test [12], in [8] and in test [9] was inactive.

`c1ccc(CCCc2ccccn2)cc1`: the compound was classed as inactive in test [1], in [2], in test [3], in test [4], in test [5] and in test [6]. Besides, the AC50 in [7] is 50.7 µM (active); in [12] it was 18.6 µM (active).

For `C=CCOC(=O)CCC1CCCCC1`, the result in [1], in test [2], in test [10], in test [4], in test [5] and in [13] was inactive. For the same compound, the result in test [14], in [15], in test [6], in test [16], in test [17] and in [7] was inactive. Also, the compound was called inactive in test [12]. In test [17], the AC50 is 31.6 µM (active).

As to `CNC(=O)Oc1ccc2c(c1)[C@]1(C)CCN(C)[C@@H]1N2C`, the result in test [1], in test [2], in [3], in test [11], in test [7] and in test [12] was inactive. Moreover, the AC50 in [10] was 100 µM (active).

`O=C(O)c1ccc(C(=O)O)cc1`: the compound was classed as inactive in test [1], in test [2], in test [3], in test [10], in test [5] and in test [12]. Further, the compound was classed as inactive in test [9].

With `CC(=O)Nc1ccccc1O`, the compound was classed as inactive in [1], in [2], in [3], in test [4], in [13] and in test [14]. Besides, the outcome in [15], in test [16], in [7], in test [12] and in test [9] was inactive.

Turning to `CC(C)=CCC[C@H](C)CC=O`, the outcome in test [1], in [2], in test [10], in test [4], in test [5] and in [6] was inactive. For the same compound, the result in test [7] and in test [12] was inactive.

For `O=C1CCc2ccccc2O1`, the outcome in [1], in test [2], in [10], in test [4], in test [5] and in test [6] was inactive. For the same compound, the result in [7] and in test [12] was inactive.

With `CC1(C)[C@@H]2CC[C@@]1(C)[C@H](O)C2`, the result in test [1], in test [2], in test [10], in test [4], in [5] and in test [6] was inactive. Also, the result in test [11], in test [12] and in [9] was inactive.

(Values after PubChem BioAssay (EPA / NIEHS).)
